Growth yield data for 41 compounds are collected here from the supplement of paper PMC8007513.

This assay has as its system Trichoderma virens ATCC 9645. Put plainly: growth yield (OD600) with compound + IPBC relative to untreated control; higher = less growth inhibition. To be noted: compound concentration: 100 uM, IPBC concentration: 200 ng/ml. The essentials:
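A biocide at 200 ng ml^−1 was co-applied to some wells, and library compounds were present in all test wells at 100 μM final. The wells held 100 μl of Trichoderma virens ATCC 9645 spores at 15,000 spores ml^−1 in potato dextrose broth, grown at 30 °C in 96-well plates, with OD600 read at 40 h and 72 h. Results are relative growth against the control without either agent, averaged across duplicate screens.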

Counter-ions that a name gives are not always drawn. ± gives the standard error. Among all 1,300 compounds or so, about 130 (10%) showed an effect of 50% or more. The full list was thinned out, with strong results kept by preference.

In the case of `CCCCNc1ccc(C(=O)OCCN(C)C)cc1` + CCCCNC(=O)OCC#CI [3-iodo-2-propynyl butylcarbamate (IPBC)], the growth yield runs as follows: (40 h) 81.5 ± 1.4%; (72 h) 88.2 ± 0.32%.

Take `CCCCNc1c(C(=O)OCC)c(C)nc2c1cnn2CC` [Tracazolate hydrochloride] + CCCCNC(=O)OCC#CI [3-iodo-2-propynyl butylcarbamate (IPBC)]: the growth yield runs as follows: (40 h) 21.9%; (72 h) 53.7 ± 0.21%.

For the compound `CCCCNc1ccc(C(=O)OCCOCCOCCOCCOCCOCCOCCOCCOCCOC)cc1` [Benzonatate] + CCCCNC(=O)OCC#CI [3-iodo-2-propynyl butylcarbamate (IPBC)], the growth yield (40 h) is 77.4 ± 1.1% and the growth yield (72 h) was found to be 83.27 ± 0.42%.

`CC(C)(S)C(N)C(=O)O` (racemic) [D,L-Penicillamine] + CCCCNC(=O)OCC#CI [3-iodo-2-propynyl butylcarbamate (IPBC)]: the growth yield (40 h) worked out at 94.8 ± 8.4% and the growth yield (72 h) came to 94.2 ± 5.5%.

As for `COC1=CC(=O)C[C@@H](C)[C@]12Oc1c(Cl)c(OC)cc(OC)c1C2=O` [Griseofulvin] + CCCCNC(=O)OCC#CI [3-iodo-2-propynyl butylcarbamate (IPBC)], the growth yield runs as follows: (40 h) 48.8 ± 3.6%; (72 h) 85.2 ± 1.1%.

In the case of `CCC(=O)O[C@@H](O[P@](=O)(CCCCc1ccccc1)CC(=O)N1C[C@H](C2CCCCC2)C[C@H]1C(=O)O)C(C)C` [Fosinopril] + CCCCNC(=O)OCC#CI [3-iodo-2-propynyl butylcarbamate (IPBC)], the growth yield is, setting by setting: (40 h) 86.9 ± 9.1%; (72 h) 94.8 ± 7.3%.

With `CC(C)(C)CC(C)(C)c1ccc(OCCOCC[N+](C)(C)Cc2ccccc2)cc1` [Benzethonium chloride] + CCCCNC(=O)OCC#CI [3-iodo-2-propynyl butylcarbamate (IPBC)], the growth yield (40 h) was determined as 3.18 ± 0.32% and the growth yield (72 h) was determined as 2.52 ± 0.42%.

As to `C[N+](C)(CCOc1ccccc1)Cc1ccccc1.O=C([O-])c1cc2ccccc2cc1O` [Bephenium hydroxynaphthoate] + CCCCNC(=O)OCC#CI [3-iodo-2-propynyl butylcarbamate (IPBC)], the growth yield reads like this: (40 h) 63.5%; (72 h) 85.3 ± 2.4%.

Consider `Cc1cc(C(C)(C)CC(C)(C)C)ccc1OCCOCC[N+](C)(C)Cc1ccccc1` [Methyl benzethonium chloride] + CCCCNC(=O)OCC#CI [3-iodo-2-propynyl butylcarbamate (IPBC)], for which the growth yield by setting is: (40 h) 2.86 ± 0.64%; (72 h) 2.62 ± 0.1%.

With `CCC(=O)O[C@]1(C(=O)SCF)[C@H](C)C[C@H]2[C@@H]3C[C@H](F)C4=CC(=O)C=C[C@]4(C)[C@@]3(F)[C@@H](O)C[C@@]21C` [Fluticasone propionate] + CCCCNC(=O)OCC#CI [3-iodo-2-propynyl butylcarbamate (IPBC)], the growth yield was determined as 101 ± 0.64% (40 h) and 99.63 ± 0.42% (72 h).

Consider `Cc1cc(CC(=O)O)n(C)c1C(=O)c1ccc(Cl)cc1` [Zomepirac sodium salt] + CCCCNC(=O)OCC#CI [3-iodo-2-propynyl butylcarbamate (IPBC)], for which the growth yield reads like this: (40 h) 89.59 ± 0.64%; (72 h) 92.4 ± 2.2%.

For the compound `CNCC[C@@H](Oc1ccccc1C)c1ccccc1` [Tomoxetine hydrochloride] + CCCCNC(=O)OCC#CI [3-iodo-2-propynyl butylcarbamate (IPBC)], the growth yield (40 h) was determined as 78.31 ± 0.48% and the growth yield (72 h) was found to be 87.89 ± 0.84%.

For `CN1CCN(C2=Nc3cc(Cl)ccc3Nc3ccccc32)CC1` [Clozapine] + CCCCNC(=O)OCC#CI [3-iodo-2-propynyl butylcarbamate (IPBC)], the growth yield (40 h) stood at 65.6 ± 2.7% and the growth yield (72 h) worked out at 93.8 ± 2.7%.

For the compound `CC(NCCc1ccc(O)cc1)C(O)c1ccc(O)cc1` (configuration not stated) [Ritodrine hydrochloride] + CCCCNC(=O)OCC#CI [3-iodo-2-propynyl butylcarbamate (IPBC)], the growth yield (40 h) was 83.07 ± 0.16% and the growth yield (72 h) amounted to 92.4 ± 0.32%.

Turning to `CCCCCCCCNC(C)C(O)c1ccc(SC(C)C)cc1` (configuration not stated) [Suloctidil] + CCCCNC(=O)OCC#CI [3-iodo-2-propynyl butylcarbamate (IPBC)], the growth yield by setting is: (40 h) 5.08 ± 0.32%; (72 h) 33.1 ± 2.5%.

As to `CC(CCc1ccccc1)NC(C)C(O)c1ccc(O)cc1` (configuration not stated) [Nylidrin] + CCCCNC(=O)OCC#CI [3-iodo-2-propynyl butylcarbamate (IPBC)], the growth yield reads like this: (40 h) 95.3 ± 2.9%; (72 h) 96.59 ± 0.1%.

`OCCN1C[C@H](O)[C@@H](O)[C@H](O)[C@H]1CO` [Miglitol] + CCCCNC(=O)OCC#CI [3-iodo-2-propynyl butylcarbamate (IPBC)]: the growth yield runs as follows: (40 h) 90.1 ± 9.1%; (72 h) 93 ± 4.5%.

With `CCOC(=O)c1ccc(C#Cc2ccc3c(c2)C(C)(C)CCS3)nc1` [Tazarotene] + CCCCNC(=O)OCC#CI [3-iodo-2-propynyl butylcarbamate (IPBC)], the growth yield worked out at 81.2 ± 2.7% (40 h) and 91.6 ± 1.4% (72 h).

On to `C#CCN[C@@H]1CCc2ccccc21` [Rasagiline] + CCCCNC(=O)OCC#CI [3-iodo-2-propynyl butylcarbamate (IPBC)], for which the growth yield (40 h) amounted to 84.5 ± 1.3% and the growth yield (72 h) came out at 85.6 ± 1.1%.

In the case of `O=C(CCCN1CCC(O)(c2ccc(Br)cc2)CC1)c1ccc(F)cc1` [Bromperidol] + CCCCNC(=O)OCC#CI [3-iodo-2-propynyl butylcarbamate (IPBC)], the growth yield is, setting by setting: (40 h) 64.3 ± 2.1%; (72 h) 87.3 ± 1.5%.

Consider `O=C(CCCN1CCC(O)(c2ccc(Cl)cc2)CC1)c1ccc(F)cc1` [Haloperidol] + CCCCNC(=O)OCC#CI [3-iodo-2-propynyl butylcarbamate (IPBC)], for which the growth yield reads like this: (40 h) 10.2 ± 1.9%; (72 h) 60.4 ± 4.4%.

`O=C(CCCN1CCC2(CC1)C(=O)NCN2c1ccccc1)c1ccc(F)cc1` [Spiperone] + CCCCNC(=O)OCC#CI [3-iodo-2-propynyl butylcarbamate (IPBC)]: the growth yield is, setting by setting: (40 h) 77.8 ± 2.9%; (72 h) 90.4 ± 0.21%.

As for `CSc1nc2cc(Cl)c(Oc3cccc(Cl)c3Cl)cc2[nH]1` [Triclabendazole] + CCCCNC(=O)OCC#CI [3-iodo-2-propynyl butylcarbamate (IPBC)], the growth yield amounted to 66.7 ± 3.2% (40 h) and 120 ± 6.5% (72 h).

In the case of `O=C(O)c1cn(C2CC2)c2cc(N3CCNCC3)c(F)cc2c1=O` [Ciprofloxacin hydrochloride monohydrate] + CCCCNC(=O)OCC#CI [3-iodo-2-propynyl butylcarbamate (IPBC)], the growth yield came to 86.2 ± 8.7% (40 h) and 91.5 ± 6.3% (72 h).

On to `CCOc1nc2cccc(C(=O)OCc3oc(=O)oc3C)c2n1Cc1ccc(-c2ccccc2-c2noc(=O)[nH]2)cc1` [Azilsartan kamedoxomil] + CCCCNC(=O)OCC#CI [3-iodo-2-propynyl butylcarbamate (IPBC)], for which the growth yield is, setting by setting: (40 h) 110 ± 5.1%; (72 h) 105 ± 2.7%.

`CN[C@@H]1[C@@H](O[C@H]2O[C@H](CO)[C@@H](N)[C@H](O)[C@H]2O)OC2C[C@@H](N)[C@@H](O[C@H]3[C@H](O)[C@@H](O)[C@H](N)C[C@@H]3N)OC2[C@@H]1O` (some centres not stated) [Apramycin] + CCCCNC(=O)OCC#CI [3-iodo-2-propynyl butylcarbamate (IPBC)]: the growth yield is, setting by setting: (40 h) 96.6 ± 4.1%; (72 h) 97.1 ± 1.5%.

With `CCCN(CCC)S(=O)(=O)c1ccc(C(=O)O)cc1` [Probenecid] + CCCCNC(=O)OCC#CI [3-iodo-2-propynyl butylcarbamate (IPBC)], the growth yield reads like this: (40 h) 81.5 ± 4.9%; (72 h) 86.1 ± 0.73%.

As to `NC(=O)N1c2ccccc2C=Cc2ccccc21` [Carbamazepine] + CCCCNC(=O)OCC#CI [3-iodo-2-propynyl butylcarbamate (IPBC)], the growth yield reads like this: (40 h) 92.8 ± 1.9%; (72 h) 93.8 ± 1.1%.

For the compound `COc1cc2c(c(OC)c1OC)-c1ccc(OC)c(=O)cc1[C@@H](NC(C)=O)CC2` [Colchicine] + CCCCNC(=O)OCC#CI [3-iodo-2-propynyl butylcarbamate (IPBC)], the growth yield by setting is: (40 h) 88.5 ± 6.8%; (72 h) 92.9 ± 1.7%.

Regarding `NC[C@@H]1O[C@H](O[C@H]2[C@@H](O)[C@H](O[C@@H]3[C@@H](O)[C@H](N)C[C@H](N)[C@H]3O[C@H]3O[C@H](CO)[C@@H](O)[C@H](O)[C@H]3N)O[C@@H]2CO)[C@H](N)[C@@H](O)[C@@H]1O` [Paromomycin sulfate] + CCCCNC(=O)OCC#CI [3-iodo-2-propynyl butylcarbamate (IPBC)], the growth yield came out at 84 ± 7.2% (40 h) and 86.5 ± 2.2% (72 h).

In the case of `COC1=C(OC)C(=O)C(CCCCCCCCCCO)=C(C)C1=O` [Idebenone] + CCCCNC(=O)OCC#CI [3-iodo-2-propynyl butylcarbamate (IPBC)], the growth yield runs as follows: (40 h) 49.1 ± 8.1%; (72 h) 73.9 ± 4.5%.

As for `CCn1cc(C(=O)O)c(=O)c2cc(F)c(N3CCNC(C)C3)c(F)c21` (configuration not stated) [Lomefloxacin hydrochloride] + CCCCNC(=O)OCC#CI [3-iodo-2-propynyl butylcarbamate (IPBC)], the growth yield stood at 87.4 ± 8.3% (40 h) and 96.3 ± 6.5% (72 h).

Regarding `CCCN(CCC)CCc1cccc2c1CC(=O)N2` [Ropinirole hydrochloride] + CCCCNC(=O)OCC#CI [3-iodo-2-propynyl butylcarbamate (IPBC)], the growth yield reads like this: (40 h) 84.8 ± 1.3%; (72 h) 90.61 ± 0.42%.

For `O=C(O)c1ccccc1Nc1cccc(C(F)(F)F)c1` [Flufenamic acid] + CCCCNC(=O)OCC#CI [3-iodo-2-propynyl butylcarbamate (IPBC)], the growth yield amounted to 29.1 ± 2.1% (40 h) and 59.05 ± 0.32% (72 h).

Consider `O=C(O)c1cccnc1Nc1cccc(C(F)(F)F)c1` [Niflumic acid] + CCCCNC(=O)OCC#CI [3-iodo-2-propynyl butylcarbamate (IPBC)], for which the growth yield came out at 63.9 ± 2.9% (40 h) and 85.2 ± 3.1% (72 h).

In the case of `O=C(OCCOCCO)c1ccccc1Nc1cccc(C(F)(F)F)c1` [Etofenamate] + CCCCNC(=O)OCC#CI [3-iodo-2-propynyl butylcarbamate (IPBC)], the growth yield turned out to be 59.2 ± 1.4% (40 h) and 94.4 ± 2.1% (72 h).

Regarding `CCCc1nc(C(C)(C)O)c(C(=O)O)n1Cc1ccc(-c2ccccc2-c2nnn[nH]2)cc1` [Olmesartan] + CCCCNC(=O)OCC#CI [3-iodo-2-propynyl butylcarbamate (IPBC)], the growth yield (40 h) is 107 ± 1.3% and the growth yield (72 h) was found to be 104 ± 1.4%.

In the case of `OC(c1cc(C(F)(F)F)nc2c(C(F)(F)F)cccc12)C1CCCCN1` (configuration not stated) [Mefloquine hydrochloride] + CCCCNC(=O)OCC#CI [3-iodo-2-propynyl butylcarbamate (IPBC)], the growth yield reads like this: (40 h) 74.8 ± 4%; (72 h) 103 ± 3.4%.

Consider `O=C(O)CCc1nc(-c2ccccc2)c(-c2ccccc2)o1` [Oxaprozin] + CCCCNC(=O)OCC#CI [3-iodo-2-propynyl butylcarbamate (IPBC)], for which the growth yield (40 h) came to 72.7 ± 4.5% and the growth yield (72 h) worked out at 85.47 ± 0.73%.

As for `O=C(O)Cc1ccc(-c2ccccc2)cc1` [Felbinac] + CCCCNC(=O)OCC#CI [3-iodo-2-propynyl butylcarbamate (IPBC)], the growth yield runs as follows: (40 h) 56.2 ± 4.1%; (72 h) 91.9 ± 4.6%.

On to `O=C(O)Cc1sc(-c2ccccc2)nc1-c1ccc(Cl)cc1` [Fentiazac] + CCCCNC(=O)OCC#CI [3-iodo-2-propynyl butylcarbamate (IPBC)], for which the growth yield by setting is: (40 h) 25.4%; (72 h) 77.1 ± 16%.
